mHTT CaM bind: mutant huntingtin-calmodulin interaction inhibitors – biochemical, AlphaScreen, primary screen; AID 1671202, 2021; P42858; AlphaScreen His-mHTT/GST-CaM binding, luminescence; hit rate 3.6% among 190,000; inhibition, % at 15 µM;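 note: 0% = both proteins with DMSO and 100% = one protein alone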
Pf apPOL inh: Pf-apPOL inhibitors, biochemical, fluorescence | hit rate 0.25% among 210,000 | Recombinant Pf-apPOL, molecular beacon fluorescence, 1.5 h | inhibition, % at 10 µM | Plasmodium falciparum apicoplast DNA polymerase (apPOL) | AID 1794808, 2022
Active calls of the source: *; . = not tested or not shown. The sample as a whole holds a higher share of hits than the screen did. Cut-off read from the data, not from the text of the source: active = inhibition above about 50%; inactive = the rest.

SMILES | mHTT CaM bind | Pf apPOL inh
CN(C)c1ccc(C=C2c3cc([N+](=O)[O-])cc([N+](=O)[O-])c3-c3c2cc([N+](=O)[O-])cc3[N+](=O)[O-])cc1 | 44 | -1
O=C(CCOc1ccccc1)N(CCN1CCOCC1)c1nc2c(Cl)cccc2s1 | 87* | -8
C=CCOc1c(Cl)cc(/C=C2\C(=O)ON=C2C)cc1OC | 35 | -1
COCCNC(=O)c1cc(-c2ccccc2)nc2ccccc12 | -2 | 3
CSc1nnc(C(O)c2ccccc2)n1-c1ccccc1 (stereo unspecified) | 3 | -10
O=C1OC(c2ccc(Cl)cc2)=C/C1=C\c1ccc(Br)o1 | 5 | 4
O=[N+]([O-])c1cc(Nc2ccccc2)c(C=Nc2ccccc2)c([N+](=O)[O-])c1 | 51* | 3
Cc1ccccc1S(=O)(=O)N1CCC(Cc2ccc(F)cc2)CC1 | -55 | -5
O=C(CC12CC3CC(CC(C3)C1)C2)N1CCCCC1 | -6 | 2
CC1CCN(C(=O)C2c3ccccc3CCN2CC(=O)NCc2ccc(N(C)C)cc2)CC1 (stereo unspecified) | 12 | 8
CC1=C(C(=O)Nc2ccc(C)cc2)C2(CCC(C)CC2)OC1=O (stereo unspecified) | 7 | 0
COc1ccc(NC(=O)N2CCc3c(c(COCc4ccc(Cl)cc4)nn3C)C2)cc1 | 58* | -2
CCC(CC)NC(=O)c1ccc2[nH]c3c(c2c1)CN(C(C)=O)CC3 | -2 | 1
Cc1ccc(C2=NC3(CCN(Cc4ccc(F)cc4)CC3)NC2=O)cc1 | 1 | 3
CCNC(=O)c1c(NC(=O)c2ccccc2)sc2c1CCCC2 | -12 | 1
COc1ccccc1N1CCN(C(=O)Nc2ccc(C(F)(F)F)cc2)CC1 | . | -2
COc1cc(CN2CCN(c3cccc(C)c3C)CC2)cc(Br)c1O | 55* | 2
O=C(c1cc(F)c(F)cc1Cl)N1CCN(c2ccc([N+](=O)[O-])c3cccnc23)CC1 | 50* | -3
CC(=O)Nc1ccc(NC(=O)c2c(-c3ccccc3Cl)noc2C)cc1 | 0 | 8
COCCn1c(-c2ccccc2)cnc1SCC(=O)Nc1ccccc1 | 0 | -15
Cc1ccc(-c2nc3ccccc3s2)cc1NC(=O)c1ncn[nH]1 | 98* | -4
CCOc1ccccc1N(C)C(=O)c1cc(S(=O)(=O)N2CCCC2)ccc1F | 8 | 31
COc1cc(O)c(CN(C)C)c2oc(-c3ccccc3)cc(=O)c12 | 1 | -3
CCCC1=NN(c2ccccc2)C(=O)/C1=C/c1cc(OC)c(OC)cc1Cl | 5 | -4
COc1ccc(-c2c3c(=O)n(C)c(=O)n(C)c3cn2-c2ccccc2O)cc1 | 21 | 92*
SMILES | mHTT CaM bind | Pf apPOL inh
O=C(NC(Nc1ccccc1)C(Cl)(Cl)Cl)c1ccc(Cl)cc1 (stereo unspecified) | 16 | -2
COc1ccc(Nc2nc(Cl)nc(Nc3ccc(OC)c(OC)c3)n2)cc1OC | 44 | -6
O=C(Nc1ccc(N2CCOCC2)nc1)C1CC(=O)N(Cc2ccco2)C1 (stereo unspecified) | . | -5
Nc1c(-c2ccccc2Cl)c2cc(Br)ccc2[nH]c1=O | 79* | -8
OC(C#CC12CC3CC(CC(C3)C1)C2)c1cccnc1 (stereo unspecified) | 43 | -1
COc1ccc(-n2nc(C(=O)Nc3ccc4c(c3)OCCO4)c3ccccc3c2=O)cc1 | 11 | 0
C[C@H]1C(c2ccccc2)=NN(c2ccccc2)[C@@H]1CO | 15 | -5
Cc1nc(N)sc1-c1csc(Nc2cccc(O)c2)n1 | 51* | 1
O=C(CN1C(=O)C2CCCCC2C1=O)N1CCN(Cc2ccc3c(c2)OCO3)CC1 (stereo unspecified) | -2 | 4
Fc1ccc(CN2CCc3nc(N4CCN(c5ccc(F)cc5)CC4)ncc3C2)cc1 | 0 | -6
O=C(Nc1ccccc1F)N1CCC(c2cnn(-c3ccccc3)c2)CC1 | -20 | -2
Cc1cc(O)c(C=Nc2cc(Cl)ccc2O)cc1C | 52* | -8
O=C(Nc1nc2n(n1)C(c1ccccc1)C=C(c1ccccc1)N2)c1ccccc1 (stereo unspecified) | 59* | 0
COc1ccccc1-c1c(C)oc2c(CN3CCC(C)CC3)c(O)ccc2c1=O | 0 | -9
COc1ccc(C(=O)Nc2nnc(-c3ccccc3)o2)cc1OC | 12 | -4
CCOc1ccc(-c2[nH]ncc2CN2CCCC2c2cc(C)on2)cc1 (stereo unspecified) | 5 | 2
COc1ccc(C2Oc3ccccc3C3=C2C(c2cccs2)n2ncnc2N3)cc1OC (stereo unspecified) | 56* | -5
CCCC1c2ccc(C)n2CCN1C(=O)Nc1cccc(Cl)c1 (stereo unspecified) | 28 | 6
Nc1c(S(=O)(=O)O)cc(Nc2ccc(Nc3nc(Cl)nc(Nc4ccc(S(=O)(=O)O)cc4)n3)c(S(=O)(=O)O)c2)c2c1C(=O)c1ccccc1C2=O | . | 43
COc1cccc(CNC2CCN(c3ccc(C(=O)NC4CC4)cn3)C2)c1O (stereo unspecified) | 4 | 1
COc1ccc(-c2nnc(Nc3ccc(CC(N)=O)cc3)c3ccccc23)cc1 | 26 | -18
O=C(CCC1CCCCC1)NCc1ccc2[nH]c3c(c2c1)CCCC3 | 98* | -7
O=C(Nc1cc(-c2ccco2)nn1CCO)c1ccc(S(=O)(=O)N2CCOCC2)cc1 | 26 | 8
O=C1CCCC2=C1C(c1cc([N+](=O)[O-])ccc1O)C1=C(N2)c2ccccc2C1=O (stereo unspecified) | 56* | 4
CC(Cc1ccco1)NS(=O)(=O)c1cccc(C(F)(F)F)c1 (stereo unspecified) | -13 | -1
SMILES | mHTT CaM bind | Pf apPOL inh
O=C(CN1c2ccccc2Sc2ccccc21)NN=Cc1ccco1 | . | 62*
O=C(CN1CCOCC1)N1N=C(c2ccc(F)cc2)CC1c1ccccc1F (stereo unspecified) | 14 | -4
COc1cc(/C=C2/SC(c3ccccc3)=NC2=O)cc(Br)c1O | 96* | 2
COc1ccccc1N1CCN(C(=O)CC(c2ccccc2)c2ccccc2)CC1 | 76* | 2
COc1ccccc1CCC(=O)Nc1ccc2ncnc(N3CCCC3)c2c1 | -10 | 4
Cc1ccc2c(c1)-c1c(ssc1=S)C(C)(C)N2C | 93* | .
Cc1ccc(C(=O)N2CC3CC2CC3NS(=O)(=O)c2cccs2)cc1F (stereo unspecified) | 2 | -4
Cc1cccc(/C=C2\N=C(c3ccc(F)cc3)OC2=O)c1 | 10 | -2
COc1ccc(NCC(O)Cn2c(C)c(C)c3ccccc32)c(OC)c1 (stereo unspecified) | 74* | -1
O=C(Nc1ccc(Cc2ccc(NC(=O)c3cccnc3)cc2)cc1)c1cccnc1 | -2 | -2
C=CCNC(=O)c1c(NC(=O)c2ccccc2F)sc2c1CCCC2 | 1 | -2
Cc1ccc(N2COc3cc4c(cc3C2)OCO4)cc1Cl | 18 | -1
